Only some compounds are listed: those with a hit (about 2.2% of all), similar ones and a draw of the others.
LGR2 inh: inhibitors of bursicon-induced Drosophila LGR2 receptor cAMP signaling | HEK293 LGR2, CRE-luciferase, bursicon-stimulated, 4 h | inhibition, % at 9.99 µM | 380,000 compounds, 0.35% hits | AID 720647;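 active = drop in luminescence signal, shown as inhibition above about 50% in the replicate tests, limit read from the data, passing the limit was not always enough; inconclusive = probably only some replicates passing the limit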;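 also: agonist challenge used bursicon conditioned medium at about half maximal strength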
EWS-Fli block: blocks EWS/Fli oncoprotein-driven transcription | A673 NR0B1-luciferase reporter, viability-normalised | inhibition, % at 12.6 µM | 350,000 compounds, 0.67% hits | AID 651661;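 active = mean inhibition of at least 50% after viability correction, with every replicate also passing that limit; inconclusive = mean reaches 50% but only one of two replicates passes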;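 also: firefly luciferase signal divided by Alamar Blue viability fluorescence both relative to DMSO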
PAX8 reporter: PAX8 transcriptional activity inhibition; RMG-I TPO-luciferase reporter, SteadyGlo, 24 h; inhibition, % at 12.6 µM; 360,000 compounds, 1.2% hits; AID 652154;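 active = mean replicate inhibition at least 60% with every replicate also reaching 60%; inconclusive = only one of the two criteria is met; inactive = mean below 60% and not all replicates reaching 60%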;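 also: luciferase light reporting Pax8 driven TPO promoter activity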
PGC1a acetyl inh: modulators of PGC1a acetylation. AID 651687. inhibition, % at 15.6 µM. 350,000 compounds, 0.17% hits. U2OS PGC1a acetylation, AlphaScreen anti-acetyl-lysine; with virally co-expressed GCN5 acetyltransferase;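 active = every replicate shows inhibition of at least 40%; inconclusive = mean inhibition at least 40% but some replicate below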
TRPM1 prom inh: inhibitors of MITF-driven TRPM1 promoter in melanoma cells; 330,000 compounds, 0.83% hits; AID 488899; inhibition, % at 12.5 µM; SK-MEL-5 TRPM1 promoter luciferase, 24 h;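 active = mean inhibition across replicates of 60% or more, whatever share of single replicates reaches that level; inconclusive = some that reach 60%, reason not given; inactive = mean inhibition across replicates below 60%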
LMP1 NFkB inh: Epstein-Barr LMP1 NF-kappaB reporter inhibition; LMP1-induced NF-kappaB luciferase reporter cells, luminescence; inhibition, % at 12.5 µM; 350,000 compounds, 0.69% hits; in the data active = inhibition above about 41%; inconclusive = no clear call, values can overlap the other calls
DNA binder FP: binds DNA displacing acridine orange. 640 compounds, 2% hits. AID 720586. shares compounds with EWS-Fli block. AC35, µM (titrated, usually from 68 µM). salmon sperm DNA acridine orange fluorescence polarization;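 active = fitted curve reaches a 35% signal fall AC35 below twice the sample's top valid tested dose, actives reach about 48 µM in these data; inactive = the rest, including activity in the rising direction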;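 also: lower polarization ratio signals compound binding to DNA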
Hits are given with their value; n = inactive; u = inconclusive; x = not tested or not shown; ! = repeats disagree.

SMILES	LGR2 inh	EWS-Fli block	PAX8 reporter	PGC1a acetyl inh	TRPM1 prom inh	LMP1 NFkB inh	DNA binder FP
C[C@@H]1CN([C@H](C)CO)C(=O)c2cc(C#CCN(C)C)cnc2O[C@H]1CN(C)Cc1ccc(-c2ccccc2)cc1	n	54	x	n	x	x	n
O=C(NC(=O)c1ccccc1)Nc1ccccc1	n	56	n	n	n	n	n
COc1ccc(NC(=O)N(C)C[C@H]2OCCCC[C@@H](C)Oc3ccc(NS(=O)(=O)c4ccc(OC)cc4)cc3C(=O)N([C@H](C)CO)C[C@@H]2C)cc1	n	n	n	n	x	x	x
CO[C@H]1CN(C)C(=O)c2cc(NC(=O)C3CC3)ccc2OC[C@H](C)N(C(=O)c2ccccc2F)C[C@H]1C	n	n	n	n	x	x	x
CC(=O)OC[C@]1(OC(C)=O)C[C@@]23CC[C@H]4[C@@](C)(CCC[C@@]4(C)C(=O)O)[C@@H]2CC[C@@H]1C3	x	n	n	x	n	n	x
c1cncc(-c2ccc([C@@H]3[C@H]4CNC[C@@H]3N4CC3CCOCC3)cc2)c1	n	51	n	n	x	x	n
C[C@H]1CN([C@@H](C)CO)C(=O)Cc2cc(NS(=O)(=O)c3ccc(Cl)cc3)ccc2O[C@H]1CN(C)CC1CCCCC1	x	n	n	n	x	x	x
Cc1ccsc1/C=N/Nc1ccc(C(=O)O)cc1	69	71	78	n	u	n	n
Cc1cccc(-c2ccc(C3[C@@H]4CN(Cc5ccccc5F)C[C@H]3N4)cc2)c1 (some centres undefined)	n	n	n	n	x	x	x
COc1cc(C(=O)NNC(=S)NC(=O)c2ccccc2C)cc(OC)c1OC	n	x	n	x	n	n	x
Cc1ccc(/C=C/C(=O)N2CCN(S(=O)(=O)c3c(C)c(C)cc(C)c3C)CC2)o1	n	85.4	n	x	n	n	n
COc1ccccc1NC(=S)NN=C(C)c1ccccn1	n	n	n	n	n	u	x
O=C(c1ccncc1)N1C[C@H]2[C@@H](c3ccccc31)[C@@H](CO)N2C(=O)c1ccccn1	n	n	n	n	x	x	x
O=C(NCC[C@H]1CC[C@H](NC(=O)Nc2cc(F)ccc2F)[C@H](CO)O1)Nc1ccc(Cl)cc1	n	n	n	n	x	x	x
CN(c1ccc(NC(=O)CCc2c[nH]c3ccccc23)cc1)c1ccccn1	n	59	n	x	x	x	n
C[C@@H]1CN([C@@H](C)CO)C(=O)c2c(c3ccccc3n2C)-c2ccccc2CO[C@@H]1CN(C)C(=O)Nc1ccc(F)cc1	n	n	n	n	x	x	x
O=C(/C=C/c1cc(Br)ccc1O)c1ccco1	n	58.9	n	n	n	n	n
COc1ccc(C(C)(O)c2nc(-c3cccc(F)c3)cs2)cc1 (centres undefined)	n	53	n	n	x	x	n
S=c1[nH]nc(-c2cc(-c3ccccc3)n[nH]2)n1/N=C/C(Br)=C/c1ccccc1	n	75	n	n	x	x	n
Cc1ccc(/C=C2\SC(=S)N(CCCC(=O)NNC(=O)c3ccccc3O)C2=O)cc1	n	82	64	n	x	55	n
COc1ccc(/C=N/Nc2ccc(C(=O)O)cc2)cc1Br	80	69	n	n	n	n	n
Cn1c(=N)n(CC(=O)O)c2ccccc21	x	x	x	n	n	n	x
Cc1ccc(S(=O)(=O)Nc2ccc3c(c2)C(=O)N([C@@H](C)CO)C[C@@H](C)[C@H](CN(C)S(=O)(=O)c2ccc(F)cc2)OCCCC[C@H](C)O3)cc1	n	n	n	n	x	x	x
O=C1C=C(NCc2ccco2)CCC1	n	n	x	n	n	n	x
C=CC[n+]1c(-c2ccc(C)cc2)csc1Nc1ccc(NC(C)=O)cc1	n	62	n	x	81	n	n
SMILES	LGR2 inh	EWS-Fli block	PAX8 reporter	PGC1a acetyl inh	TRPM1 prom inh	LMP1 NFkB inh	DNA binder FP
CCN1C/C(=C/c2ccc(OC)c(O)c2)C(=O)/C(=C/c2ccc(OC)c(O)c2)C1	n	53.3	n	n	n	n	n
Cc1ccc2nc(-c3ccccc3)nn2c1	86	72	x	n	n	64	n
COc1ccc(CCCNC(=O)C2Cc3c(-c4ccc5c(c4)OCO5)ccnc3O2)cc1 (centres undefined)	n	53.4	n	n	x	x	n
COCC(=O)N1CC(=O)N2[C@H](C1)[C@H](c1ccc(-c3ccccc3)cc1)[C@@H]2CO	n	n	x	n	x	x	x
O=C(N[C@@H]1CC[C@H](CC(=O)N2CCN(c3ccccc3)CC2)O[C@H]1CO)c1ccncc1	n	n	n	n	x	x	x
C[C@H]1CN([C@@H](C)CO)C(=O)c2cc(NC(=O)CCCN(C)C)ccc2O[C@H]1CN(C)C(=O)Nc1ccc2c(c1)OCO2	n	x	n	n	x	x	x
CC(=O)Nc1nc2cc3c(cc2s1)OCO3	n	n	n	x	x	n	x

Assay outcomes (PubChem BioAssay)
